Reference: ChEMBL document CHEMBL4513216, “Probing the Open Global Health Chemical Diversity Library for Multistage-Active Starting Points for Next-Generation Antimalarials” (ACS Infect Dis, 2020)
Out of some 65,000 compounds screened, about 2,100 (3.2%) showed an effect of 50% or more. The median lay at about -52%. The entries come from a sample that favours strong results as a whole.

What follows are compounds tested on Plasmodium falciparum (assay: Screen against P. falciparum Asexual Blood Stage (ABS), at 5uM). Conditions: tested at 5 uM.
Type: functional, Dd2
In the case of c1cnc(Nc2cc(CCC3CCNCC3)ccn2)cn1, the INHIBITION is reported as -32%. Cc1noc(C)c1CC(=O)N1CCc2sccc2C1 was tested, and the INHIBITION was -48.1%. Clc1ccc(CN(CCN2CCOCC2)Cc2cccnc2)cc1Cl gave an INHIBITION of 53.8%. c1cc(CNCC2OCCc3cn(CC4CC4)nc32)cs1 (stereo not given) gave an INHIBITION of 47%. For CNC(=O)c1cccc(CNC(C)c2cc(Cl)ccc2OC)c1 (stereo not given), the INHIBITION was -5.94%. For CN1CCN(CCCNS(=O)(=O)Cc2ccccc2F)CC1, the INHIBITION was 18.6%. Compound Cc1cc(NCc2ccc(C#N)cc2)n2nc(C)cc2n1 has an INHIBITION of -88.7%. Work on COc1cc(F)c(NCc2nc3ccccc3n2C)cc1OC yielded an INHIBITION of -381%. CC1(C)CN(Cc2c[nH]c(CC3CCCC3)n2)CC[C@]1(C)O showed an INHIBITION of -29.5%. FC1(F)CCN(Cc2ccncc2)CC12CCN(c1cccnc1)C2 (stereo not given) showed an INHIBITION of 19.1%. c1cnnc(N2CCCC2CNCc2cscn2)c1 (stereo not given) showed an INHIBITION of 35.8%. Work on CN(C)CCC1CCCCN1Cc1cnc(-c2ccccn2)nc1 (stereo not given) yielded an INHIBITION of 38.9%. Cc1nn(C)c(C)c1C1CCCN1C(=O)c1ccc2nnc(C)n2c1 (stereo not given) showed an INHIBITION of -60.9%. In the case of COc1ccc2cc(CNCc3c(C)nn(C)c3N(C)C)ccc2c1, the INHIBITION is reported as 18.6%. In the case of COCCN1CCC2(CC1)CC(NC(=O)COC)c1ccccc1O2 (stereo not given), the INHIBITION is reported as -38.3%. Compound CC(C)Oc1cc(N2C[C@H](C3CC3)[C@@H](N)C2)nc(N)n1 has an INHIBITION of -211%. With Cc1nn(C)cc1S(=O)(=O)NCC(c1ccccc1)N1CCCCCC1 (stereo not given) the INHIBITION was 12.9%. Cc1ccccc1N1CCN(c2nc(N(C)C)nc3c2CCNC3)CC1 showed an INHIBITION of 39.1%. NCc1ccnc(Oc2ccc(F)cc2)c1 gave an INHIBITION of -151%. Work on NC(=O)c1cc(C2CCCN(CCOc3ccc(F)cc3)C2)n[nH]1 (stereo not given) yielded an INHIBITION of 52.4%. CCOc1ccc(C(=O)Nc2c(C)nc3ccccn3c2=O)cc1 was tested, and the INHIBITION was -144%. Compound C=Cn1cc(CN2CCC(c3ncc(Cl)cc3S(C)(=O)=O)CC2)c(C)n1 has an INHIBITION of 14.8%. O=C(O)CCC(=O)N1CCN(CC2CC2)c2ncccc2C1 was tested, and the INHIBITION was -23.3%. NC(=O)c1nc2c(s1)CCN(C(=O)Nc1cccc(Cl)c1)CC2 showed an INHIBITION of -91.8%. Compound CC(C)n1c2ccccc2c2c1cc(C(=O)NCCO)n2C(=O)N(C)C has an INHIBITION of -69.4%. For CC(C)N(C)[C@@H]1CCN(S(C)(=O)=O)[C@H]1Cc1ccccc1, the INHIBITION was 54.9%. In the case of N#CC1(C(=O)N2C[C@H](Nc3ncccn3)[C@@H](C3CC3)C2)CCOCC1, the INHIBITION is reported as -92.4%. CS(=O)(=O)N1CC2(CCN(CC3CCCCC3)C2)Cc2ccccc21 (stereo not given) showed an INHIBITION of -36.9%. CC(C)N(CCNc1nc(C2CCCC2)nc2c1cnn2C)C(C)C showed an INHIBITION of 58.6%. Compound COc1cc2c(cc1CNCc1cccnc1-n1cccn1)OC(C)C2 (stereo not given) has an INHIBITION of 20.8%. Work on CC(NCc1ccc(F)cc1)c1ccc(S(C)(=O)=O)cc1 (stereo not given) yielded an INHIBITION of -28.9%. With CCOc1ccccc1CNC(=O)N1CCC(n2cncn2)CC1 the INHIBITION was -19.1%. For CCc1cc(C(=O)N2Cc3ccccc3OC3(CCOCC3)C2)on1, the INHIBITION was -33.7%. CCCN1CCC(c2nc3ccc(NCc4ccccc4)cn3n2)CC1 was tested, and the INHIBITION was -1.75%. O=c1occ(CN2CCCCCC2)c(O)c1CN1CCCCCC1 was tested, and the INHIBITION was 55.5%. Compound Cc1cc(C(=O)N2CCN(c3nc4c(C(C)C)cccc4s3)CC2)on1 has an INHIBITION of 35.8%. With Cn1cccc1C(=O)N1CCO[C@H]2[C@H](OCc3cccnc3)CC[C@@H]21 the INHIBITION was -57.2%. Work on CCOc1ccc(C(=O)N2CCCC2c2c(C)nn(C)c2Cl)cn1 (stereo not given) yielded an INHIBITION of -37.6%. For COCCOc1ccccc1C(=O)N1CCCC(c2cc(C)[nH]n2)C1 (stereo not given), the INHIBITION was -15.2%. Compound O=S(=O)(c1ccccc1)N1CCC2(CCCN2Cc2cccc(Cl)c2)C1 (stereo not given) has an INHIBITION of 18.8%. Compound O=C(Nc1ccnc(OC2CCOC2)c1)c1ccccc1Cl (stereo not given) has an INHIBITION of -34.1%. With Cc1cc(N(Cc2cccs2)C2CC2)n2nc(C(F)(F)F)nc2n1 the INHIBITION was 67.3%. In the case of CC(=O)N1CCN(c2ccccc2CNc2cc(F)cc(F)c2)CC1, the INHIBITION is reported as 14%. COc1cc2c(cc1CN1CCc3sccc3C1C)OCO2 (stereo not given) showed an INHIBITION of 69.3%. Work on CN(Cc1ccccc1)C(=O)[C@@H]1Cc2[nH]cnc2CN1C yielded an INHIBITION of 42.2%. In the case of CN1CCOC(CNC(=O)C2(c3ccccc3)CCC2)C1 (stereo not given), the INHIBITION is reported as -66.7%. COc1cc(C(=O)N2CC3(CCNCC3)c3cc(Cl)ccc32)ccn1 showed an INHIBITION of 65.4%. For CN(C)C(=O)CN1C(=O)CCC12CCN(Cc1ccc(F)cc1)CC2, the INHIBITION was -99.9%. Work on Cc1ccc2c(c1)OCCCC2NCc1nccn1Cc1ccccc1 (stereo not given) yielded an INHIBITION of -13.4%. In the case of Cc1ccc(-c2cc(C(=O)NCCCc3csc(N)n3)[nH]n2)s1, the INHIBITION is reported as 66.5%. CC(=O)NCC(=O)Nc1cc(C)n(-c2ccc(Cl)cc2Cl)n1 gave an INHIBITION of -97%. O=C(c1ccc(=O)[nH]n1)N1CCCC1C1CCCC1 (stereo not given) gave an INHIBITION of -148%. With OC1(CN2CCC(Oc3cccc(C(F)(F)F)c3)CC2)CNCCOC1 (stereo not given) the INHIBITION was 64.7%. O=C(NCCCN1CCOCC1)C(OC1CCCC1)c1ccccc1 (stereo not given) was tested, and the INHIBITION was 53.1%. In the case of Cc1c(C(=O)NCCC(=O)N2CCCC2)cccc1-c1ccccn1, the INHIBITION is reported as -47.4%. In the case of CCn1ncc2c1CN(CCc1cccc(Cl)c1)CC2COC (stereo not given), the INHIBITION is reported as -27.5%. c1ccc(Cc2nnc(CN3CCc4cncnc4C3)o2)cc1 gave an INHIBITION of 63.6%. Cc1cc(C(=O)N2CCCCC2C)ccc1NC(=O)N1CCOCC1 (stereo not given) was tested, and the INHIBITION was -137%. Compound NC1CCCc2c1cnn2-c1cc(F)cc(F)c1 (stereo not given) has an INHIBITION of 53.6%. Compound COCC(=O)N1C[C@@H]2CCCO[C@@H]2[C@H](N(C)Cc2ccco2)C1 has an INHIBITION of -22.6%. Cc1cc(C(=O)NCCN2CCCC(C)C2)nn1C (stereo not given) showed an INHIBITION of -67.5%. For Cc1ccc(C(=O)NCc2ccnc(C3CCCOC3)n2)s1 (stereo not given), the INHIBITION was 53.3%. CCC(C)(COc1ncccc1Cl)NCC(=O)NC1CCCCC1 (stereo not given) was tested, and the INHIBITION was -85.6%. Compound CC(C)N1CCc2[nH]nc(C(=O)N3CCOCC3)c2C1 has an INHIBITION of 55.6%. Cc1cccc(N2CCOCC3(C2)CN(c2ccccc2)C(=O)CO3)n1 (stereo not given) gave an INHIBITION of -58.1%. In the case of COc1ccc(F)c(-c2cc(C)nc(N)n2)c1, the INHIBITION is reported as -23.9%. Cc1[nH]c(=O)[nH]c(=O)c1CN1CCCC(CCc2c(F)cccc2F)C1 (stereo not given) gave an INHIBITION of -44.3%. In the case of CSCC(CCO)NC(=O)Nc1cc(F)ccc1C (stereo not given), the INHIBITION is reported as -130%. In the case of Cc1cnn(CC(C)NCc2ccc(-n3cccn3)cc2)c1 (stereo not given), the INHIBITION is reported as -72.7%. C[C@@H]1CN(C2(C(=O)N3CCSCC3)Cc3ccccc3C2)C[C@H](C)O1 showed an INHIBITION of -238%. Work on CS(=O)(=O)CCNC(=O)Nc1sc2ccccc2c1Cl yielded an INHIBITION of -95%. Compound Cc1ccc(CNCc2ccc(N3CCC(CO)CC3)nc2)c(C)c1 has an INHIBITION of -47.4%. COc1c(CNCc2ccccc2CO)c(C)nn1C gave an INHIBITION of -2.62%. With Cc1c[nH]nc1C1CCCN1Cc1nccn1C (stereo not given) the INHIBITION was 57.3%. CC(C)CN1C(=O)C2(CCN(Cc3nccs3)C2)c2ccccc21 (stereo not given) gave an INHIBITION of -54.5%. CCOC(=O)[C@]12CCCN(Cc3cccs3)C[C@H]1CN(C(C)C)C2 gave an INHIBITION of 9.63%. Work on CC(C)N1CCCN(c2nc(-c3cccnc3)nc3c2cnn3C)CC1 yielded an INHIBITION of 43.8%. Compound Cc1nc(C)n(CC2CCCN2Cc2cc(-c3cccs3)on2)n1 (stereo not given) has an INHIBITION of 65.2%. Cc1cc(C(=O)NCC(F)(F)F)c2c(C3CCNCC3)noc2n1 showed an INHIBITION of -42.4%. CN1CCOC(CNCc2ccc(OCc3ccccn3)cc2)C1 (stereo not given) was tested, and the INHIBITION was -15.8%. COc1ccccc1NCc1cscn1 showed an INHIBITION of -46.4%. Work on COc1ccccc1C1(CNc2cn[nH]c(=O)c2Cl)CC1 yielded an INHIBITION of -7.64%. In the case of CC(C)c1nccc(CN2CCC(O)(CN3CCCCC3)C2)n1 (stereo not given), the INHIBITION is reported as 32.8%. With COc1ccccc1CN1C[C@@H]2COC[C@]2(COc2cccnc2)C1 the INHIBITION was 52.9%. COCCCC1CCCN(Cc2c(C)ccc3ncccc23)C1 (stereo not given) was tested, and the INHIBITION was 37.2%. COCc1noc(CNc2nc(C3CCCC3)nc3c2CCNCC3)n1 gave an INHIBITION of 27.3%. CCCN(CCC)c1ncc(S(=O)(=O)c2ccc(C)cc2)c(N)n1 gave an INHIBITION of 14.8%. Work on CC(C)Cc1cc(CN2C[C@@H]3CC[C@H]2CN(Cc2cscn2)C3)n[nH]1 yielded an INHIBITION of 66.6%. CN(C)C(=O)[C@@]12CCO[C@@H]1CCN(Cc1ccc3c(c1)OCO3)C2 gave an INHIBITION of -52.2%. Compound COCCN1CCOCC12CCN(c1nccs1)CC2 has an INHIBITION of -151%. For Cn1cc(CNC2CCc3c(ccc(=O)n3Cc3cccnc3)C2)cn1 (stereo not given), the INHIBITION was -48.3%. Cn1cc(CN2CCCC23CCN(c2nc4ccccc4s2)CC3)cn1 was tested, and the INHIBITION was 51.7%. CCn1cc(S(=O)(=O)N2CCCCCC2c2cc(C)on2)cn1 (stereo not given) showed an INHIBITION of 16.1%. O=C(NC1CC1)c1nc(Cn2c(C(F)F)nc3ccccc32)no1 showed an INHIBITION of -138%. Work on O=C(O)CC(NC(=O)c1ccccc1OC(F)F)c1cccs1 (stereo not given) yielded an INHIBITION of -127%. Compound CCn1c(CN2CCN(CC(N)=O)CC2)nc2c(F)cccc21 has an INHIBITION of -147%. For Cc1ccc(CN2Cc3nnn(C)c3C(COCc3ccccc3)C2)s1 (stereo not given), the INHIBITION was -43.4%. Work on CCC(CNC(=O)c1ccccc1Br)N1CCc2ccccc2C1 (stereo not given) yielded an INHIBITION of 41.5%. OC[C@H]1CN(C2Cc3ccccc3C2)C[C@H]1CN1CCC(O)CC1 showed an INHIBITION of 15.1%. In the case of CN(C)c1ccc(CNC2(c3ccc(F)cc3)CCOCC2)cc1F, the INHIBITION is reported as 28.8%. O=C(NCc1ccc2c(c1)CCCO2)c1ccc(C2CCNC2)cc1 (stereo not given) was tested, and the INHIBITION was -95.6%. Work on CNS(=O)(=O)CCCN1CCCC1c1noc(C)n1 (stereo not given) yielded an INHIBITION of -104%. In the case of CCC(CO)NCc1ccc(-c2ccccc2F)o1 (stereo not given), the INHIBITION is reported as -35.5%. Work on CCS(=O)(=O)N1CCC2(CCN(Cc3cccc(OC)c3)CC2)CC1 yielded an INHIBITION of 68.4%. Work on CN1CCOC(CNCc2csc(C3CCCC3)n2)C1 (stereo not given) yielded an INHIBITION of -14.3%.
